Experimental data taken from the supplement of paper PMC6555819.

Columns and labels:
Experiment in all cases: PBM binding z-score (relative to random genomic background probes); higher = stronger binding; sequences stand for … in GC…GCGATTGACAGCGTAGAATGAAGG
[1] = test system: FXR:RXRa (NR concentration 270 nM, RXRa partner concentration 90 nM)
How it was run: (§1)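 Probes were double-stranded and carried 34-nt variable regions with direct-repeat seeds, single-nucleotide variants, half-site ablations and random human genomic background sequences, printed on custom Agilent 4×180K protein-binding microarrays. Arrays were incubated 1 h with ligand-free nuclear receptor dimers in PBS pH 7.4, 2% milk, 0.02% Triton X-100, 1 mM DTT, 0.2 mg/mL BSA and 0.4 mg/ml salmon testes DNA. Antibodies against each partner (one per run) detected binding, and scanned fluorescence was regression-normalized. Binding z-scores use the random background probes as reference.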

[2] = test system: LXRa:RXRa (NR concentration 270 nM, RXRa partner concentration 90 nM)
How it was run: as §1

[3] = test system: LXRa homodimer (NR concentration 270 nM)
How it was run: as §1

[4] = test system: LXRb:RXRa (NR concentration 270 nM, RXRa partner concentration 90 nM)
How it was run: as §1

[5] = test system: LXRb homodimer (NR concentration 270 nM)
How it was run: as §1

[6] = test system: PPARa:RXRa (NR concentration 270 nM, RXRa partner concentration 90 nM)
How it was run: as §1

[7] = test system: PPARg:RXRa (NR concentration 180 nM, RXRa partner concentration 90 nM)
How it was run: as §1

[8] = test system: PPARg:RXRa 270nM:90nM, anti-RXR (NR concentration 270 nM, RXRa partner concentration 90 nM)
How it was run: as §1

[9] = test system: PPARg:RXRa 30nM:10nM, anti-RXR (NR concentration 30 nM, RXRa partner concentration 10 nM)
How it was run: as §1

[10] = test system: PPARg:RXRa 90nM:30nM, anti-RXR (NR concentration 90 nM, RXRa partner concentration 30 nM)
How it was run: as §1

[11] = test system: PPARg:RXRa DBDmut IVT, anti-RXR (DBD mutation: RXRa K156A/R161A, NR concentration 270 nM, RXRa partner concentration 90 nM)
How it was run: as §1

[12] = test system: PPARg:RXRa IVT, anti-PPARg (NR concentration 270 nM, RXRa partner concentration 90 nM)
How it was run: as §1

[13] = test system: PPARg DBDmut:RXRa IVT, anti-PPARg (DBD mutation: PPARg1 K132A/R137A, NR concentration 270 nM, RXRa partner concentration 90 nM)
How it was run: as §1

[14] = test system: PPARg DBDmut IVT, anti-PPARg (DBD mutation: PPARg1 K132A/R137A, NR concentration 270 nM)
How it was run: as §1

[15] = test system: PPARg homodimer (NR concentration 180 nM)
How it was run: as §1

[16] = test system: PXR:RXRa (NR concentration 270 nM, RXRa partner concentration 90 nM)
How it was run: as §1

[17] = test system: PXR homodimer (NR concentration 270 nM)
How it was run: as §1

[18] = test system: RARa:RXR (NR concentration 270 nM, RXRa partner concentration 90 nM)
How it was run: as §1

[19] = test system: RARa homodimer (NR concentration 270 nM)
How it was run: as §1

[20] = test system: RARb:RXRa (NR concentration 270 nM, RXRa partner concentration 90 nM)
How it was run: as §1

Row | Sequence | PBM binding z-score [1] | PBM binding z-score [2] | PBM binding z-score [3] | PBM binding z-score [4] | PBM binding z-score [5] | PBM binding z-score [6] | PBM binding z-score [7] | PBM binding z-score [8] | PBM binding z-score [9] | PBM binding z-score [10] | PBM binding z-score [11] | PBM binding z-score [12] | PBM binding z-score [13] | PBM binding z-score [14] | PBM binding z-score [15] | PBM binding z-score [16] | PBM binding z-score [17] | PBM binding z-score [18] | PBM binding z-score [19] | PBM binding z-score [20]
1 | GATACAGGGTCAAGGCCAGTGTACGCGTATTGAT | 6.59 | 4.26 | -0.145 | 3.52 | -0.211 | 5.6 | 5.69 | 5.76 | 2.44 | 4.1 | 2.53 | 3.95 | 0.493 | -0.124 | 2.17 | 3.97 | 0.209 | 4.47 | 0.237 | 4.41
2 | GGAACGAGGGCATTCGAGTTTATAGCATGGCGAT | 1.12 | 4.61 | 0.296 | 0.629 | -0.537 | 1.57 | 0.982 | 0.798 | -0.0706 | 0.209 | 2.91 | 2.31 | -0.439 | -0.834 | -0.0637 | 5.87 | 7.33 | 1.14 | -0.16 | 1.9
3 | CGAGCTAGGTCATCCAGGACAGTGAATACATTGA | 4.29 | 2.49 | 0.492 | 1.96 | 0.0673 | 3.54 | 2.6 | 2.25 | 0.528 | 1.35 | 3.44 | 3.06 | 0.0496 | -0.51 | 1.51 | 1.88 | 0.935 | 2.15 | 0.298 | 3.85
4 | AGAATGAGGTTATACGTAGATCAGGGAAGAAAGT | 2.37 | 1.99 | 0.0175 | 1.7 | 0.71 | 3.18 | 2.1 | 2.02 | 0.854 | 1.48 | 4.01 | 1.92 | 0.956 | 1.16 | 0.9 | 1.2 | 0.682 | 1.82 | 0.738 | 1.54
5 | CCTTACGGGTCGCGAGGTTATAGCACGACGAGCG | 2.87 | 1.99 | -0.147 | 1.82 | -0.455 | 3.61 | 1.91 | 2.15 | 0.056 | 0.872 | 0.357 | 1.14 | -0.25 | -0.857 | 1.41 | 2.63 | -0.189 | 3.62 | -0.132 | 2.23
6 | CCTAGCAGGCCAGGGTCACTCATGCATTTCGCTT | 1.41 | 1.5 | -0.432 | 1.72 | -0.832 | 2.91 | 0.947 | 1.24 | -0.332 | 0.442 | -0.158 | 1.27 | -1.04 | -1.56 | 0.688 | 2.19 | -0.121 | 2.67 | -0.129 | 2.38
7 | CCTAGTTGGTCAAGTTCACACACGCTATAGGTAC | 1.66 | 2.31 | 1.74 | 2.18 | 0.695 | 2.19 | 1.3 | 1.5 | 0.803 | 1.16 | 1.95 | 1.82 | 0.944 | 1.02 | 2.59 | 3.63 | 5.51 | 2.27 | 1.56 | 2.92
8 | CCTTACGGGTCACTCCAGCTTATAGCATCGGAGT | 4.62 | 3.14 | -0.000472 | 2.66 | 0.0792 | 4.46 | 2.98 | 3.49 | 0.864 | 2.44 | 2.73 | 2.95 | 0.84 | 0.0391 | 1.95 | 2.52 | 0.285 | 3.54 | 0.557 | 3.56
9 | ACTAGCTGGCCAAGTTTGGGTCACTCAAACAAAG | -0.286 | -0.318 | -0.768 | 0.339 | -0.865 | 1.03 | -0.347 | 0.0249 | -0.62 | -0.218 | -0.306 | 0.303 | -0.848 | -0.239 | -0.138 | 0.38 | -0.487 | 0.811 | -1.29 | 1.08
10 | TAGCCTAGGTCATCGGCCAGTATACCACGCGAAC | 4.02 | 3.35 | 0.717 | 2.54 | 0.178 | 3.56 | 2.62 | 2.75 | 0.448 | 1.67 | 1.44 | 2.98 | 1.05 | 0.00127 | 1.6 | 1.62 | -0.365 | 2.58 | -0.512 | 3.75
11 | CCTCGGAGGACAGAAAGTCAGAGCTGTCCGCTTT | -0.421 | -0.464 | -0.45 | -1.05 | -0.903 | -0.745 | -0.796 | -0.982 | -1.28 | -1.14 | -0.616 | -1.05 | -1.75 | -1.4 | -0.952 | -0.859 | -0.619 | -0.54 | -0.769 | 0.221
12 | GCTATTAGTTGAAGGGGCAACCGAATGATTCTCG | -0.0427 | -0.304 | -0.118 | 0.151 | -0.16 | 0.84 | 0.924 | 2.1 | 0.49 | 1.65 | 0.421 | -0.0967 | -0.209 | 0.191 | 1.03 | -0.209 | -0.028 | 0.0521 | 0.778 | 0.759
13 | CTACCAAGGTGACCAAGGTCGTTGATTACTATTC | 0.954 | 0.863 | 0.0331 | 1.37 | -0.415 | 1.82 | 0.763 | 0.769 | -0.239 | 0.452 | 1.56 | 2.32 | -0.302 | -0.385 | 0.966 | 2.3 | 1.04 | 2.16 | -0.214 | 1.65
14 | ACTTACGGGTCAACCAGGTTATAGCACGCGTATA | 7.15 | 5.03 | 0.836 | 4.26 | 0.9 | 5.69 | 6 | 5.69 | 3.07 | 4.26 | 3.23 | 4.21 | 2.29 | 2.39 | 4.29 | 4.77 | 1.62 | 5.34 | 1.57 | 4.17
15 | CATCCTAGGTCAGGGCCAGTATAGGAGGAACGTT | 2.24 | 2.03 | 0.118 | 1.17 | -0.0238 | 2.75 | 1.89 | 2.19 | 0.615 | 1.34 | 3.29 | 3.82 | 0.575 | -0.518 | 1.36 | 0.842 | -0.294 | 1.65 | 0.477 | 3.65
